Source: PubChem BioAssay (EPA / NIEHS)
Inconclusive results are not listed. Activity calls are given as the source filed them. How the source made its calls, unless noted: active means hit-call score of the fitted dose curve at least 0.9, where 1 is the maximum; inactive means score below 0.9.

What was measured:
[1] = CCTE_Mundy_HCI_Cortical_NOG_NeuriteCount: CCTE's Neurite Outgrowth Assay in rat cortical cells for Neurite Count, Mundy Lab (AID 2284212);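 further: cells fixed about two days after chemical exposure began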
Method in brief: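 Neurite number per cell from high-content imaging of betaIII-tubulin immunostaining, with Hoechst nuclear counterstain.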

[2] = CCTE_Mundy_HCI_Cortical_NOG_NeuronCount: CCTE's Neurite Outgrowth Assay in rat cortical cells for Neuron Count, Mundy Lab (AID 2284236; active means hit-call score of the fitted dose curve at least 0.9, where 1 is the maximum;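 further: neurons counted by imaging betaIII-tubulin and Hoechst stained cortical cells; cells exposed to compound for about 48 hours before fixation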)
Method in brief: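 Read-out: neuron number by high-content imaging of betaIII-tubulin (Alexa Fluor-488) and Hoechst-labelled rat primary cortical cells.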

[3] = CCTE_Mundy_HCI_Cortical_NOG_BPCount: CCTE's Neurite Outgrowth Assay in rat cortical cells for Branch Point Count, Mundy Lab (AID 2284237)
Method in brief: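 Measured 50.33 h after dosing, this morphology endpoint uses rat primary cortical cultures labelled for betaIII-tubulin. Branch points are quantified by high-content imaging, with DMSO as negative control and baseline.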

Measured: outcome

CCN(CC)CCCC(C)Nc1nc(C)cc(Nc2ccc3nc(C)cc(N)c3c2)n1 (stereo not drawn)
inactive: all assays above
